Measurements as given in PMC5540273 (PLoS ONE, 2017).
Like-named read-outs stand apart in the source and are kept apart here.

Key:
Conditions in all cases: n = 1
ERBB2 = tested on: ERBB2
ERBB3 = tested on: ERBB3
ERBB4 = tested on: ERBB4
ERK1 = tested on: T1, ERK1
T1 construct: gene MAPK3

ERK2 = tested on: T2, ERK2
T2 construct: gene MAPK1

ERK3 = tested on: T3, ERK3
T3 construct: gene MAPK6

ERK4 = tested on: T4, ERK4
T4 construct: gene MAPK4

ERK5 = tested on: T5, ERK5
T5 construct: gene MAPK7

ERK8 = tested on: T6, ERK8
T6 construct: gene MAPK15

ERN1 = tested on: ERN1
FAK = tested on: T7, FAK
T7 construct: gene PTK2

FER = tested on: FER
FES = tested on: FES
FGFR1 = tested on: FGFR1
FGFR2 = tested on: FGFR2
FGFR3 = tested on: FGFR3
FGFR4 = tested on: FGFR4
FGR = tested on: FGR
FLT1 = tested on: FLT1
FLT3-autoinhibited = tested on: FLT3-autoinhibited
[1] = concentration: 1 μM, replicates: in singlicate
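Further: KINOMEscan kinase panel screen.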

CC1=C(C(=O)Nc2cc3cn[nH]c3cc2F)C(c2ccc(C(F)(F)F)cc2)CC(=O)N1 (centres unmarked) [GSK429286]
%Inh (ERBB2; [1]): 9%
%Inh (ERBB3; [1]): 0%
%Inh (ERBB4; [1]): 63%
%Inh (ERK1; [1]): 8%
%Inh (ERK2; [1]): 0%
%Inh (ERK3; [1]): 14%
%Inh (ERK4; [1]): 10%
%Inh (ERK5; [1]): 0%
%Inh (ERK8; [1]): 0%
%Inh (ERN1; [1]): 2%
%Inh (FAK; [1]): 0%
%Inh (FER; [1]): 4%
%Inh (FES; [1]): 0%
%Inh (FGFR1; [1]): 0%
%Inh (FGFR2; [1]): 3%
%Inh (FGFR3; [1]): 17%
%Inh (FGFR4; [1]): 8%
%Inh (FGR; [1]): 24%
%Inh (FLT1; [1]): 17%
%Inh (FLT3-autoinhibited; [1]): 0%

Cc1ccc(NC(=O)Nc2cccc(C(F)(F)F)c2)cc1 [GSK955403]
%Inh (ERBB2; 1 µM): 0%
%Inh (ERBB3; 1 µM): 17%
%Inh (ERBB4; 1 µM): 0%
%Inh (ERK1; 1 µM): 0%
%Inh (ERK2; 1 µM): 0%
%Inh (ERK3; 1 µM): 0%
%Inh (ERK4; 1 µM): 0%
%Inh (ERK5; 1 µM): 5%
%Inh (ERK8; 1 µM): 0%
%Inh (ERN1; 1 µM): 0%
%Inh (FAK; 1 µM): 1%
%Inh (FER; 1 µM): 0%
%Inh (FES; 1 µM): 0%
%Inh (FGFR1; 1 µM): 1%
%Inh (FGFR2; 1 µM): 0%
%Inh (FGFR3; 1 µM): 5%
%Inh (FGFR4; 1 µM): 0%
%Inh (FGR; 1 µM): 0%
%Inh (FLT1; 1 µM): 23%
%Inh (FLT3-autoinhibited; 1 µM): 0%

Clc1cc(Cl)cc(Nc2ccnc(Nc3cc(Cl)cc(Cl)c3)n2)c1 [GSK175726]
%Inh (ERBB2; [1]): 22%
%Inh (ERBB3; [1]): 0%
%Inh (ERBB4; [1]): 36%
%Inh (ERK1; [1]): 0%
%Inh (ERK2; [1]): 0%
%Inh (ERK3; [1]): 14%
%Inh (ERK4; [1]): 20%
%Inh (ERK5; [1]): 0%
%Inh (ERK8; [1]): 0%
%Inh (ERN1; [1]): 13%
%Inh (FAK; [1]): 0%
%Inh (FER; [1]): 13%
%Inh (FES; [1]): 9%
%Inh (FGFR1; [1]): 0%
%Inh (FGFR2; [1]): 50%
%Inh (FGFR3; [1]): 22%
%Inh (FGFR4; [1]): 6%
%Inh (FGR; [1]): 46%
%Inh (FLT1; [1]): 16%
%Inh (FLT3-autoinhibited; [1]): 0%

CC(C)(C)c1ccc(C(=O)Nc2cn3cc(-c4cccnc4)ccc3n2)cc1
%Inh (ERBB2; [1]): 34%
%Inh (ERBB3; [1]): 0%
%Inh (ERBB4; [1]): 1%
%Inh (ERK1; [1]): 0%
%Inh (ERK2; [1]): 18%
%Inh (ERK3; [1]): 14%
%Inh (ERK4; [1]): 23%
%Inh (ERK5; [1]): 20%
%Inh (ERK8; [1]): 16%
%Inh (ERN1; [1]): 12%
%Inh (FAK; [1]): 12%
%Inh (FER; [1]): 0%
%Inh (FES; [1]): 29%
%Inh (FGFR1; [1]): 27%
%Inh (FGFR2; [1]): 21%
%Inh (FGFR3; [1]): 16%
%Inh (FGFR4; [1]): 0%
%Inh (FGR; [1]): 19%
%Inh (FLT1; [1]): 22%
%Inh (FLT3-autoinhibited; [1]): 0%

Cl.Oc1ccc(-c2nc(-c3ccccc3)[nH]c2-c2ccncc2)cc1 [SB-428218]
%Inh (ERBB2; [1]): 57%
%Inh (ERBB3; [1]): 31%
%Inh (ERBB4; [1]): 27%
%Inh (ERK1; [1]): 0%
%Inh (ERK2; [1]): 0%
%Inh (ERK3; [1]): 0%
%Inh (ERK4; [1]): 16%
%Inh (ERK5; [1]): 38%
%Inh (ERK8; [1]): 0%
%Inh (ERN1; [1]): 0%
%Inh (FAK; [1]): 0%
%Inh (FER; [1]): 0%
%Inh (FES; [1]): 17%
%Inh (FGFR1; [1]): 0%
%Inh (FGFR2; [1]): 4%
%Inh (FGFR3; [1]): 0%
%Inh (FGFR4; [1]): 9%
%Inh (FGR; [1]): 62%
%Inh (FLT1; [1]): 0%
%Inh (FLT3-autoinhibited; [1]): 0%

Cl.O=C(Nc1cccc(-c2nn3ncccc3c2-c2ccnc(Nc3cccnc3)n2)c1)c1c(F)cccc1F [GSK312879]
%Inh (ERBB2; [1]): 95.9%
%Inh (ERBB3; [1]): 0%
%Inh (ERBB4; [1]): 93.2%
%Inh (ERK1; [1]): 8%
%Inh (ERK2; [1]): 0%
%Inh (ERK3; [1]): 0%
%Inh (ERK4; [1]): 16%
%Inh (ERK5; [1]): 0%
%Inh (ERK8; [1]): 28%
%Inh (ERN1; [1]): 4%
%Inh (FAK; [1]): 0%
%Inh (FER; [1]): 10%
%Inh (FES; [1]): 11%
%Inh (FGFR1; [1]): 8%
%Inh (FGFR2; [1]): 0%
%Inh (FGFR3; [1]): 23%
%Inh (FGFR4; [1]): 8%
%Inh (FGR; [1]): 40%
%Inh (FLT1; [1]): 45%
%Inh (FLT3-autoinhibited; [1]): 4%

Cc1cccc(-c2nc(Nc3ccncc3)c3ccccc3n2)n1 [GW855857]
%Inh (ERBB2; [1]): 7%
%Inh (ERBB3; [1]): 43%
%Inh (ERBB4; [1]): 0%
%Inh (ERK1; [1]): 0%
%Inh (ERK2; [1]): 9%
%Inh (ERK3; [1]): 0%
%Inh (ERK4; [1]): 7%
%Inh (ERK5; [1]): 30%
%Inh (ERK8; [1]): 17%
%Inh (ERN1; [1]): 0%
%Inh (FAK; [1]): 31%
%Inh (FER; [1]): 0%
%Inh (FES; [1]): 13%
%Inh (FGFR1; [1]): 5%
%Inh (FGFR2; [1]): 7%
%Inh (FGFR3; [1]): 2%
%Inh (FGFR4; [1]): 6%
%Inh (FGR; [1]): 31%
%Inh (FLT1; [1]): 0%
%Inh (FLT3-autoinhibited; [1]): 0%
